In PubChem BioAssay AID1259415 (National Center for Advancing Translational Sciences (NCATS), 2018):
About 18,000 (4.4%) of roughly 410,000 compounds were called active. Inconclusive results (about 7%) are left out. Cut-off read from the data, not from the text of the source: active = activity change below about -60%; inconclusive = no clear call, values can overlap the other calls; inactive = above about -39%. Many of the other results were omitted from the sample, so actives are more common in it than they were.

Experiment: qHTS Assay for inhibitors of the human cytomegalovirus (HCMV)
Conditions: HFF cells, HCMV-luciferase reporter, 72 h; at 57.5 µM; hits give low values
Excerpt: NCGC Assay Overview: Infection with human cytomegalovirus (HCMV) continues to pose significant threats for pregnant women and immunocompromised hosts. HCMV causes serious morbidity and mortality in transplant recipients, and congenital HCMV is the leading infectious cause of mental retardation and deafness in children. In the 1990s, the annual costs associated with the disease burden of congenital CMV were estimated at around $2 billion. A HCMV vaccine is not available yet and HCMV therapies result in intolerable side effects and emergence of drug resistant viruses. […] Towards this goal we have developed and characterized a luciferase HCMV reporter that was initially used in 96 well plates and then optimized to 1536-well plates for utilization in screening of the MLSMR collection, the NGCG diversity collection and the NCGC Pharmaceutical Collection of approved and investigational drugs.
NCGC Assay Protocol Summary:
This is a cell-based assay for HCMV inhibition in HFFs cells. The screening used 2 compound doses and the HCMV-luciferase at MOI of 1 PFU/cell. Cells were treated and infected with HCMV. At 72 h post infection cell lysates were collected and luciferase activity was determined using the Glomax-Multi + Detection System (Promega, Madison, WI). Data were normalized to the controls for basal activity (buffer only) and known HCMV inhibitors Salinmoycin.
1536-well assay protocol for the assay:
(1) Add 3 ul CMV/HFF cell culture. 1000 cells/well in DMEM nirmal media.
(2) Incubate 16 hr at 37C.
(3) Add 23 nl control compound, 10uM of Salinomycin.
(4) Add 23 nl compounds in DMSO solution.
(5) Add 3 ul CMV suspension. Final 1 puf/ul, Virus stock 2000pfu/ul
(6) Incubate 72 hrs at 37C.
(7) Add 4 ul OneGlo Luc Reagent.
(8) Incubate 5 min at room temperature.
% is set by controls: 0 for no effect and ±100 for the full control effect.

| SMILES | activity change, negative = inhibition |
| --- | --- |
| CCCC1=Nc2cc(C(=O)NCc3ccco3)ccc2Sc2ccccc21 | -69.1% (active) |
| Cc1ccc2oc(=O)c3cnn(CC(=O)NCc4ccccc4Cl)c3c2c1 | -4.14% (inactive) |
| CC(=O)N1C[C@@H](CO)[C@@H](N(C)C(=O)c2ccco2)C[C@H]1c1ccccc1 | -4.23% (inactive) |
| Cc1ccc(N(Cc2cc(=O)[nH]c3ccccc23)C(=O)CCl)cc1 | -101% (active) |
| COc1ccc(CN2CCc3nc(Nc4ccccc4)ncc3C2)c(OC)c1OC | -16.7% (inactive) |
| O=C(Nc1ccccc1C(=O)N1CCOCC1)c1ccc(Cl)cc1 | 8.32% (inactive) |
| Nc1ncnc(Nc2cccc(Cl)c2Cl)n1 | 8.97% (inactive) |
| Cc1ccc(NC(=O)CN(C)C(=O)c2ccc(Cl)c(S(=O)(=O)NCc3ccco3)c2)cc1 | -35% (inactive) |
| O=C(CSc1nnc(CNC(=O)c2ccc(F)cc2)o1)Nc1ccc2c(c1)OCO2 | -6.33% (inactive) |
| CCc1ccc(C2C(C(=O)Nc3ccccc3)=C(C)Nc3c(C(=O)Nc4ccc(C)cc4)cnn32)cc1 (stereo not drawn) | -39.9% (inactive) |
| Cn1c(=O)n(C)c2cc(C(=O)Nc3ccc4c(c3)OCO4)ccc21 | -96.3% (active) |
| O=S(=O)(c1ccc(Br)cc1)c1nnn2c1nc(NC1CCCCCC1)c1sccc12 | -2.26% (inactive) |
| O=C(NC1CCC(O)CC1)c1ccc(S(=O)(=O)NCc2ccco2)cc1 (stereo not drawn) | -14.7% (inactive) |
| O=C(CCn1ccc2cc(S(=O)(=O)N3CCCC3)ccc21)NCc1cccc(Cl)c1 | -10.7% (inactive) |
| COc1ccc(NC(=O)CCCN2C(=O)CCn3nc(-c4cn(C)c5ccccc45)cc32)cc1OC | -28.9% (inactive) |
| CC(C)c1ccc(S(=O)(=O)N2CCN(C(=O)c3ccc(N4CCCC4)c([N+](=O)[O-])c3)CC2)cc1 | -16.3% (inactive) |
| COc1ccc(C(=O)/C=C/c2ccc(-c3ccccc3)cc2)cc1CSCC(=O)O | -1.55% (inactive) |
| COCCn1c(SCC(=O)c2cc(C)ccc2C)nc2cc(C(=O)NC3CCCC3)ccc2c1=O | -4.52% (inactive) |
| O=C(CO/N=C/c1ccccc1O)NNC(=O)c1ccccc1Cl | 35% (inactive) |
| Cc1ccccc1Cn1nc(C)c(NC(=O)c2cc(-c3ccc(F)cc3)on2)c1C | -10.2% (inactive) |
| Cc1ccc(C(=O)OCC(=O)Nc2ccc(Cl)cn2)cc1S(=O)(=O)N1CCOCC1 | -11.7% (inactive) |
| CC1=C(C)CC(C(=O)NNC(=O)c2csc3c2CCC(C(C)(C)C)C3)C(C(=O)O)C1 (stereo not drawn) | 35% (inactive) |

| SMILES | activity change, negative = inhibition |
| --- | --- |
| CCOC(=O)[C@]12CCCC=C1N(CCC1=CCCCC1)C(=O)[C@H](CC(=O)NCCCCc1ccccc1)C2 | -18.4% (inactive) |
| Cn1c(=O)c2c(n3c4ccccc4nc13)NC(=O)CC2c1cccc(Cl)c1 (stereo not drawn) | 1.23% (inactive) |
| COc1ccc(C(F)(F)F)cc1N/C=C\c1nnnn1-c1ccc(C)cc1 | 34.7% (inactive) |
| CCc1ccc(NC(=O)Cn2c(=O)n(CCC(=O)NCc3ccc4c(c3)OCO4)c(=O)c3ccccc32)cc1 | 7.9% (inactive) |
| CCC1(CC)NC(=O)N(CC(=O)OCC(=O)NC(=O)c2ccccc2)C1=O | -39.9% (inactive) |
| O=C(CN1CCN(Cc2ccc(Cl)cc2)C1=O)NCc1ccc(F)cc1 | -24.9% (inactive) |
| O=C(CN(Cc1ccccc1)C(=O)CCC(=O)Nc1ccccn1)NCCc1ccccc1 | 18.2% (inactive) |
| O=C(Nc1ccccc1Cl)N1CCN(c2ccc3nncn3n2)CC1 | -11.9% (inactive) |
| CCOc1ccc(Nc2oc(/C=C/c3ccc(F)cc3)nc2C#N)cc1 | 11.4% (inactive) |
| COc1ccc(-c2cnc(SCCNC(=O)c3ccc4c(c3)OCO4)[nH]2)cc1 | -28.5% (inactive) |
| CCOc1ccccc1NC(=O)NC1CCCCCCC1 | -14.2% (inactive) |
| CCOC(=O)Nc1ccc2c(c1)N(C(=O)CCCl)c1ccccc1[S@]2=O | -102% (active) |
| NC1=NC(=O)C(Cc2cccc(Cl)c2)S1 (stereo not drawn) | 4.67% (inactive) |
| COc1ccc2c(CNCCc3ccccc3C)c(C(=O)O)n(Cc3ccccc3C)c2c1 | -9.03% (inactive) |
| CN(C)CCNC(=O)c1cccc(-c2cnc3c(NC=O)cc(-c4cccc(C(F)(F)F)c4)cn23)c1 | -61.3% (active) |
| CCOc1ccc(NC(=O)CN(C)C(=O)c2c(C)noc2C)cc1OCC | -5.36% (inactive) |
| COc1cccc(CNS(=O)(=O)c2ccc3c(c2)N(C(C)=O)CCS3)c1 | -73.4% (active) |
| COc1cc(C(=O)NCCc2csc3nc(-c4ccccc4C)nn23)cc(OC)c1OC | 7.41% (inactive) |
| CCC1CCCCN1C(=O)Cn1c(=O)n(CCCCCC(=O)NCc2ccccc2)c(=O)c2sccc21 (stereo not drawn) | -18.6% (inactive) |
| N#Cc1cccc(CN2CCC(=O)N([C@H](CO)c3ccccc3)CC2)c1 | -24.2% (inactive) |
| O=C(CN1CCN(S(=O)(=O)/C=C/c2ccccc2)CC1)NC(=O)NCc1ccco1 | 61.6% (inactive) |
| CCCc1c(-c2ccccc2F)ncn1Cc1ccccc1OC | -31.6% (inactive) |

| SMILES | activity change, negative = inhibition |
| --- | --- |
| Cc1ccc(SCC(=O)Nc2ccc3oc(-c4ccccc4F)nc3c2)cc1 | 68.8% (inactive) |
| COC(C(=O)Nc1ccc(S(=O)(=O)Nc2ccc(C)c(C)c2)cc1)c1ccccc1 (stereo not drawn) | -97.3% (active) |
| Cc1ccc(-c2cc(C(F)(F)F)c(C#N)c(SCC(=O)Nc3ccccc3)n2)cc1 | 1.85% (inactive) |
| CCC/C(=N\O)c1c[nH]c2ccccc12 | 26.6% (inactive) |
| Cn1c(CCc2ccccc2)nnc1SCC(N)=O | 8.58% (inactive) |
| CC(=O)C(C)n1cnc2scc(-c3ccc(C)cc3)c2c1=O (stereo not drawn) | -61% (active) |
| O=C(CCCN1C(=O)C(c2ccccc2)Oc2cccnc21)Nc1ccccc1Br (stereo not drawn) | 4.91% (inactive) |
| CCCCC(CC)CNC(=O)C1CCN(S(=O)(=O)c2cccc3nsnc23)CC1 (stereo not drawn) | -8.64% (inactive) |
| O=C(c1ccc(Cl)cc1)n1nc(-c2cccnc2)nc1NCc1ccc(F)cc1 | 4.96% (inactive) |
| COc1ccc(-c2c(C)c3ccc(O)c(CN4CCN(C)CC4)c3oc2=O)cc1OC | 5.43% (inactive) |
| CCN(CC)C(=O)CSc1nnc(C2CCCCC2)o1 | 18.8% (inactive) |
| CCN(Cc1ccccc1)Cc1c(O)ccc2c(=O)c(-c3ccc(Cl)cc3Cl)coc12 | 1.81% (inactive) |
| Cc1nnnn1/C(=C\c1ccccc1)C(=O)OCC(=O)N1CC2(C)CC1CC(C)(C)C2 (stereo not drawn) | -85.3% (active) |
| CCn1c2ccccc2c2nnc(N3CCN(c4cc(C)ccc4C)CC3)nc21 | -34% (inactive) |
| O=C(c1cccc(Br)c1)N1CCN(Cc2cc(=O)n3nc(-c4ccccc4)sc3n2)CC1 | -19.8% (inactive) |
| CC(C)S(=O)(=O)c1csc(NC(=O)Nc2ccc(Cl)cc2)c1Cl | -93.2% (active) |
| Cc1ccc(NC(=O)CC2C(=O)N(Cc3ccccc3)C(=S)N2NC(=O)c2cccc(F)c2)c(C)c1 (stereo not drawn) | -70.8% (active) |
| COc1cc(OC)cc(C2=Cc3ccccc3C(CC(=O)c3ccco3)N2c2ccc(-c3cnc(OC)nc3)cc2)c1 (stereo not drawn) | 18.6% (inactive) |
| O=C(C1CCN(S(=O)(=O)c2cccs2)CC1)N1CCCCCC1 | -4.69% (inactive) |
| COc1ccc(C)cc1N(C)C(=O)c1c(C)oc2ncnc(N3CCOCC3)c12 | -37.3% (inactive) |
| O=C(NCCc1ccc(Cl)cc1)c1ccc2nc(CCc3ccccc3)oc2c1 | 44.3% (inactive) |
| Cc1ccc(S(=O)(=O)NNC(=O)/C=C/c2cccc(F)c2)cc1 | -26.4% (inactive) |

| SMILES | activity change, negative = inhibition |
| --- | --- |
| COc1ccc(-c2nc(SCC(=O)N3CCCCC3C)n[nH]2)cc1 (stereo not drawn) | 1.78% (inactive) |
| CCOc1cccc(NC(=O)c2ccc(F)c(S(=O)(=O)N(CC)c3cccc(C)c3)c2)c1 | -33.3% (inactive) |
| CCOc1ccc(NC(=O)c2c(NC(=O)Cc3ccccc3)sc3c2CCCCC3)cc1 | -74.7% (active) |
| Cc1ccc(S(=O)(=O)N(C)C)cc1NC(=O)c1ccc(-n2cncn2)c([N+](=O)[O-])c1 | -7.42% (inactive) |
| COc1cc(C(=O)NCCS(=O)(=O)N2CCN(c3ccccc3)CC2)cc(OC)c1OC | 38.7% (inactive) |
| CCOc1ccc(CCNC(=O)CN(c2ccc(C)cc2)S(=O)(=O)N(C)C)cc1OCC | -14.8% (inactive) |
| O=C(c1cccc(F)c1)N1CCN(c2ccc([N+](=O)[O-])c(N3CCCCC3)c2)CC1 | -60.2% (active) |
| NC1=NC(=O)C(Cc2cccc(Cl)c2Cl)S1 (stereo not drawn) | -8.43% (inactive) |
| Cc1cc(F)ccc1NC1(c2ccccc2)C(=O)c2ccccc2C1=O | 6.52% (inactive) |
| CCOC(=O)c1c(NC(=O)CCl)sc(C(=O)N(CC)CC)c1C | -99% (active) |
| Cc1ccccc1CCNC(=O)C1CCN(c2nc3ccccc3nc2C(F)(F)F)CC1 | -6.7% (inactive) |
| Cc1ncsc1CCCl | -26.8% (inactive) |
| CCOc1ccc(S(=O)(=O)NCCC(=O)N2CCCCCCC2)cc1 | -33.2% (inactive) |
| COc1ccc2c(c1)[C@]13CCCCC1C(C2)N(C)CC3 (stereo partly drawn) | -2.65% (inactive) |
| CCNC(=O)CC1C(=O)N(c2ccc(F)cc2)C(=O)N1Cc1ccc(C)cc1 (stereo not drawn) | -4.44% (inactive) |
| CN(Cc1ccccc1)C(=O)c1cn(C)c2ccc(S(=O)(=O)N3CCCCC3)cc2c1=O | -4.78% (inactive) |
| CCn1cc(NC(=O)Nc2ccc(OC)c(OC)c2)c(C(N)=O)n1 | -11.8% (inactive) |
| C=C(C)C(=O)O[C@H]1C/C(C)=C\C(=O)/C=C(\C)[C@H](O)[C@@H]2OC(=O)C(=C)[C@@H]21 | -98.8% (active) |
| COC(=O)C1CCN(C(=O)NC2CC(=O)N(c3ccc4c(c3)OCCO4)C2)CC1 (stereo not drawn) | -8.55% (inactive) |
| CC(=O)N1CCSc2ccc(S(=O)(=O)N3CCC(C)CC3)cc21 | -33.3% (inactive) |
| O=C(c1ccc(Cl)cc1)c1ccc(OCC(O)CN2CCCCC2)cc1 (stereo not drawn) | -63.1% (active) |
| O=C(NCCCN1CCCC1=O)c1ccc(S(=O)(=O)Nc2ccccc2)cc1 | -28.4% (inactive) |
